Results as given in PubChem BioAssay (Tox21).
Records with an inconclusive call do not appear. Calls of active or inactive are those of the source. The call rests on the fitted dose curve; in most records, active means well fitted curve in the direction sought with a large enough effect in the repeat runs; inconclusive means weak or mixed curves; inactive means no such curve, though single readings can be large; an effect the other way counts as inactive or inconclusive.

How the values were obtained:
[1] = A CellTox Green Cytotoxicity Assay to monitor cytotoxicity in HEK293 cells - 40 hour (AID 1224871); further: nearly all actives have a fitted effect of over 45% in size
Method in brief: (§1)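 HEK293 cells, 600/well, were preincubated 5 hours and then exposed to compounds at 37 C for up to 40 hours. A cell-impermeant cyanine dye staining dead-cell DNA was read by fluorescence at 0, 8, 16, 24, 32 and 40 h time points.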

[2] = qHTS RealTime-Glo MT Cell Viability Assay in HEK293 cells - 16 hour (AID 1224872); further: top concentration of the series differs between compounds; nearly all actives have a fitted effect of over 50% in size
Method in brief: (§2)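 Homogeneous bioluminescent viability format in HEK293 cells (600 cells/well). Following 5 h at 37 C/5% CO2, 23 nL compound was pintooled; the signal was measured repeatedly during 40 h incubation.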

[3] = qHTS RealTime-Glo MT Cell Viability Assay in HepG2 cells - 8 hour (AID 1224873); further: nearly all actives have a fitted effect of over 55% in size
Method in brief: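 HepG2 cells mixed with RealTime-Glo MT reagents (NanoLuc plus cell-permeant prosubstrate) were seeded at 600 cells/well, incubated 5 h at 37 C/5% CO2, then pinned with compounds in DMSO; nonlytic luminescence tracked viability during 40 h treatment.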

[4] = A CellTox Green Cytotoxicity Assay to monitor cytotoxicity in HEK293 cells - 24 hour (AID 1224875); further: series mostly up to about 77 µM; nearly all actives have a fitted effect of over 45% in size
Method in brief: as §1

[5] = A CellTox Green Cytotoxicity Assay to monitor cytotoxicity in HepG2 cells - 16 hour (AID 1224876); further: nearly all actives have a fitted effect of over 45% in size; further: potency means the concentration at half of the fitted maximal effect
Method in brief: (§3)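 HepG2 cells, 600/well, preincubated 5 h with CellTox Green dye, then exposed to Tox21 compounds in DMSO at 37 C for up to 40 h. Dead-cell DNA fluorescence read at the indicated time point.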

[6] = qHTS RealTime-Glo MT Cell Viability Assay in HepG2 cells - 32 hour (AID 1224877); further: nearly all actives have a fitted effect of over 55% in size
Method in brief: (§4)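 Cell number in HepG2 cultures estimated from NanoLuc luminescence generated by metabolic reduction of a prosubstrate by living cells. The homogeneous, nonlytic format allowed repeated reads at 0, 8, 16, 24, 32 and 40 h of compound exposure.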

[7] = A CellTox Green Cytotoxicity Assay to monitor cytotoxicity in HepG2 cells - 24 hour (AID 1224878); further: nearly all actives have a fitted effect of over 45% in size; further: potency means the concentration at half of the fitted maximal effect
Method in brief: as §3

[8] = qHTS RealTime-Glo MT Cell Viability Assay in HEK293 cells - 0 hour (AID 1224880)
Method in brief: (§5)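 600 cells/well were plated with the nonlytic NanoLuc/prosubstrate reagent, pre-incubated 5 h, then given 23 nL of compound in DMSO. Incubation at 37 C for 40 h, with luminescence from viable-cell-reduced substrate read repeatedly from 0 h.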

[9] = A CellTox Green Cytotoxicity Assay to monitor cytotoxicity in HEK293 cells - 32 hour (AID 1224881); further: nearly all actives have a fitted effect of over 40% in size
Method in brief: as §1

[10] = A CellTox Green Cytotoxicity Assay to monitor cytotoxicity in HepG2 cells - 0 hour (AID 1224882); further: nearly all actives have a fitted effect of over 35% in size
Method in brief: as §3

[11] = A CellTox Green Cytotoxicity Assay to monitor cytotoxicity in HEK293 cells - 8 hour (AID 1224884); further: nearly all actives have a fitted effect of over 35% in size
Method in brief: as §1

[12] = qHTS RealTime-Glo MT Cell Viability Assay in HepG2 cells - 16 hour (AID 1224885); further: nearly all actives have a fitted effect of over 50% in size
Method in brief: as §4

[13] = qHTS RealTime-Glo MT Cell Viability Assay in HEK293 cells - 24 hour (AID 1224886); further: top concentration of the series differs between compounds; nearly all actives have a fitted effect of over 50% in size
Method in brief: as §2

[14] = qHTS RealTime-Glo MT Cell Viability Assay in HEK293 cells - 8 hour (AID 1224887); further: top concentration of the series differs between compounds; nearly all actives have a fitted effect of over 50% in size
Method in brief: as §5

[15] = A CellTox Green Cytotoxicity Assay to monitor cytotoxicity in HEK293 cells - 16 hour (AID 1224888); further: nearly all actives have a fitted effect of over 35% in size
Method in brief: as §1

[16] = qHTS RealTime-Glo MT Cell Viability Assay in HepG2 cells - 0 hour (AID 1224889); further: nearly all actives have a fitted effect of over 50% in size
Method in brief: as §4

[17] = A CellTox Green Cytotoxicity Assay to monitor cytotoxicity in HepG2 cells - 40 hour (AID 1224879); further: nearly all actives have a fitted effect of over 40% in size; further: potency means the concentration at half of the fitted maximal effect
Method in brief: as §3

[18] = A CellTox Green Cytotoxicity Assay to monitor cytotoxicity in HepG2 cells - 32 hour (AID 1224883); further: nearly all actives have a fitted effect of over 50% in size; further: potency means the concentration at half of the fitted maximal effect
Method in brief: as §3

[19] = A CellTox Green Cytotoxicity Assay to monitor cytotoxicity in HepG2 cells - 8 hour (AID 1224890); further: nearly all actives have a fitted effect of over 45% in size
Method in brief: as §3

Measured: Potency

c1cc2ccc3cccc4ccc(c1)c2c34
inactive: [1] | [2] | [3] | [4] | [5] | [6] | [7] | [8] | [9] | [10] | [11] | [12] | [13] | [14] | [15] | [16]

O=C(C(Cl)(Cl)Cl)C(Cl)(Cl)Cl
inactive: [1] | [2] | [3] | [4] | [5] | [6] | [7] | [17] | [8] | [9] | [10] | [18] | [12] | [13] | [14] | [15] | [16]

BrCCCCBr
inactive: [1] | [2] | [3] | [4] | [5] | [6] | [7] | [8] | [9] | [10] | [18] | [11] | [12] | [13] | [14] | [15] | [16] | [19]

CN1[C@@H]2CC[C@H]1CC(OC(=O)c1cc(Cl)cc(Cl)c1)C2 (some centres undefined)
active: [5] 21.3 µM | [7] 23.9 µM | [17] 23.9 µM | [18] 23.9 µM
inactive: [1] | [2] | [3] | [4] | [8] | [9] | [10] | [11] | [14] | [15] | [16] | [19]

C[C@@H]1CC[C@H]2[C@@H](C)C(=O)O[C@@H]3O[C@@]4(C)CC[C@@H]1[C@]32OO4
inactive: [1] | [2] | [3] | [4] | [5] | [6] | [7] | [17] | [8] | [9] | [10] | [18] | [11] | [12] | [13] | [14] | [15] | [16] | [19]

Nc1nc(N)nc(N)n1
inactive: [1] | [2] | [3] | [4] | [5] | [6] | [7] | [17] | [8] | [9] | [10] | [18] | [11] | [13] | [14] | [15] | [16] | [19]

O=C(NC(=O)c1c(F)cccc1F)Nc1ccc(OC(F)(F)C(F)OC(F)(F)F)c(Cl)c1 (centres undefined)
inactive: [1] | [2] | [3] | [4] | [5] | [6] | [7] | [17] | [8] | [9] | [10] | [18] | [11] | [12] | [13] | [14] | [15] | [16] | [19]

CCC(Br)(CC)C(=O)NC(N)=O
inactive: [1] | [2] | [3] | [4] | [5] | [6] | [7] | [8] | [9] | [18] | [11] | [12] | [13] | [14] | [15] | [16] | [19]

N#CCc1ccccc1
inactive: [1] | [2] | [3] | [4] | [5] | [6] | [7] | [17] | [8] | [9] | [10] | [18] | [11] | [12] | [13] | [14] | [15] | [16] | [19]

C=CC(=O)NCNC(=O)C=C
inactive: [1] | [2] | [3] | [4] | [5] | [6] | [7] | [8] | [9] | [10] | [18] | [12] | [13] | [14] | [15] | [16] | [19]

CCCCN(N=O)C(=N)N[N+](=O)[O-]
inactive: [1] | [2] | [3] | [4] | [5] | [6] | [7] | [17] | [8] | [9] | [10] | [18] | [12] | [13] | [14] | [15] | [16] | [19]

Cc1ccc(-c2c(Cl)nc(C#N)n2S(=O)(=O)N(C)C)cc1
inactive: [1] | [2] | [3] | [4] | [5] | [6] | [7] | [17] | [8] | [9] | [10] | [18] | [11] | [12] | [13] | [15] | [19]

COc1cc(CC(C)N)cc2c1OCO2 (centres undefined)
inactive: [1] | [2] | [3] | [4] | [5] | [6] | [7] | [17] | [8] | [9] | [10] | [18] | [11] | [12] | [13] | [15] | [16] | [19]
